Results filed as inconclusive are left out. Calls of active or inactive are those of the source. Rule for the calls: active = hit-call score of the fitted dose curve at least 0.9, where 1 is the maximum; inconclusive = response in the unintended direction; inactive = score below 0.9.
Tests used:
[1] = TOX21_p53_BLA_p2_viability: Viability Assessment in the Tox21 HCT-116 p53 Agonism Beta-lactamase Assay, Phase 2 (AID 2283591);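 note: compound exposure lasted 16 h at 37 °C; actives lower the ATP signal meaning cytotoxicity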
Summary of the method: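 HCT116 p53-bla cells, 4000/well, dosed after 5 h plating (217-fold dilution of DMSO stocks) and incubated 16 h at 37C. Viability taken as cellular ATP by CellTiter-Glo luminescence after 30 min RT; signal loss marks cytotoxicity.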

[2] = target: Cellular tumor antigen p53 (Homo sapiens) (UniProt P04637); assay: TOX21_p53_BLA_p2_ratio: Tox21 HCT-116 p53 Agonism Beta-lactamase Assay, Ratio, Phase 2 (AID 2283592)
Summary of the method: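 In this cell-based reporter format, HCT116 cells were dosed with chemicals delivered from DMSO by 217-fold dilution and incubated 16 h at 37C. Emission at 460 and 530 nm after 2 h CCF4-AM loading provided the ratio, fitted upward versus DMSO.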

[3] = target: Cellular tumor antigen p53 (Homo sapiens) (UniProt P04637); assay: TOX21_p53_BLA_p3_ratio: Tox21 HCT-116 p53 Agonism Beta-lactamase Assay, Ratio, Phase 3 (AID 2283596)
Summary of the method: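 HCT116 p53-bla cells (4000/well) given compound in DMSO (217-fold dilution) after 5 h, incubated 16 h at 37C. CCF4-AM substrate 2 h at room temperature; 460/530 nm emission ratio, gain fitted against DMSO.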

[4] = TOX21_p53_BLA_p4_viability: Viability Assessment in the Tox21 HCT-116 p53 Agonism Beta-lactamase Assay, Phase 4 (AID 2283597);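 note: hits lower the luminescence signal meaning cytotoxicity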
Summary of the method: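 We seeded HCT116 p53 reporter cells at 4000/well and waited 5 h. We then added compounds in DMSO at a 217-fold dilution and incubated for 16 h. Viability was read as CellTiter-Glo luminescence after 30 min at RT.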

[5] = target: Cellular tumor antigen p53 (Homo sapiens) (UniProt P04637); assay: TOX21_p53_BLA_p5_ratio: Tox21 HCT-116 p53 Agonism Beta-lactamase Assay, Ratio, Phase 5 (AID 2283599)
Summary of the method: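 HCT-116 p53-bla cells (4000/well) plated 5 h, dosed with compound (217-fold DMSO dilution) for 16 h at 37 C; CCF4-AM substrate 2 h at room temperature. Activity is the 460/530 nm emission ratio (405 nm excitation), fitted in gain-of-signal direction versus DMSO.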

[6] = TOX21_p53_BLA_p5_viability: Viability Assessment in the Tox21 HCT-116 p53 Agonism Beta-lactamase Assay, Phase 5 (AID 2283600)
Summary of the method: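 Compounds, pinned from DMSO at 217-fold dilution, were left on the cells for 16 h. The viability endpoint was ATP content measured by CellTiter-Glo luminescence, where falling signal reflects cytotoxicity.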

[7] = target: Cellular tumor antigen p53 (Homo sapiens) (UniProt P04637); assay: TOX21_p53_BLA_p4_ratio: Tox21 HCT-116 p53 Agonism Beta-lactamase Assay, Ratio, Phase 4 (AID 2283601)
Summary of the method: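 HCT-116 p53 beta-lactamase reporter cells (4000/well) preincubated 5 h, then compound (217-fold dilution of DMSO stock) for 16 h at 37C. CCF4-AM substrate added 2 h at room temperature; 460/530 nm emission ratio fitted upward versus DMSO.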

[8] = TOX21_p53_BLA_p3_viability: Viability Assessment in the Tox21 HCT-116 p53 Agonism Beta-lactamase Assay, Phase 3 (AID 2283593);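 note: cells exposed to compound for 16 h before reading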
Summary of the method: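 HCT116 cells, 4000/well, dosed 5 h after plating by pin transfer (217-fold dilution from DMSO stock) and incubated 16 h at 37C, 5% CO2. Viability read as ATP luminescence with CellTiter-Glo after 30 min at room temperature.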

Chain of Cellular tumor antigen p53 (Homo sapiens) (P04637 whole entry, looked up): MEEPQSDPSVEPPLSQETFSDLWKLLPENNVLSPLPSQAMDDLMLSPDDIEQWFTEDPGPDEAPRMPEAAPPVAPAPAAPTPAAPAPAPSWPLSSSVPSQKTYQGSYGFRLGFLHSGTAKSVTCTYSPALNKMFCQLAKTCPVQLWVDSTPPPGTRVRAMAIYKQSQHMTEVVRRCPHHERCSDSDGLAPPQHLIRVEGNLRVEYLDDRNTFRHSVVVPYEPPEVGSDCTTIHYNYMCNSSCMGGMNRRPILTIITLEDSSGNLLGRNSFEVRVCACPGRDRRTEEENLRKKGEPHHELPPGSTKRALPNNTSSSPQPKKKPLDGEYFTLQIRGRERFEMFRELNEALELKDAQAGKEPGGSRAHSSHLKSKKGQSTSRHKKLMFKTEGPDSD

**Q.** Which outcome [1] does the source give for `CCCSc1cc(OC)c(CCN)cc1OC` here?
**A.** inactive

**Q.** And the AC50 [2]?
**A.** 26.1 µM (active)

**Q.** And the AC50 [3]?
**A.** 48 µM (active)

**Q.** And the outcome [4]?
**A.** inactive

**Q.** What about the AC50 [5] of the same compound?
**A.** 43.7 µM (active)

**Q.** What about the outcome [6] of the same compound?
**A.** inactive

**Q.** And the AC50 [7]?
**A.** 24.4 µM (active)

**Q.** For `CC(Cl)CCl` (stereo unspecified), which outcome [1] is on record?
**A.** inactive

**Q.** What about the outcome [2] of the same compound?
**A.** inactive

**Q.** What about the outcome [3] of the same compound?
**A.** inactive

**Q.** And the outcome [4]?
**A.** inactive

**Q.** What about the outcome [5] of the same compound?
**A.** inactive

**Q.** And the outcome [6]?
**A.** inactive

**Q.** What about the outcome [7] of the same compound?
**A.** inactive

**Q.** Which outcome [1] does the source give for `C=CC(=O)OC(C)(C)C` here?
**A.** inactive

**Q.** And the outcome [2]?
**A.** inactive

**Q.** What about the outcome [3] of the same compound?
**A.** inactive

**Q.** And the outcome [4]?
**A.** inactive

**Q.** And the outcome [5]?
**A.** inactive

**Q.** And the outcome [6]?
**A.** inactive

**Q.** For `ClC(Cl)(Cl)C(Cl)(Cl)Cl`, which outcome [1] is on record?
**A.** inactive

**Q.** What about the outcome [2] of the same compound?
**A.** inactive

**Q.** And the outcome [8]?
**A.** inactive

**Q.** And the outcome [6]?
**A.** inactive

**Q.** For `C[C@H]1CC[C@]2(NC1)O[C@H]1C[C@H]3[C@@H]4CC[C@H]5C[C@@H](O[C@@H]6O[C@H](CO)[C@H](O[C@@H]7O[C@H](CO)[C@@H](O)[C@H](O[C@@H]8OC[C@@H](O)[C@H](O)[C@H]8O)[C@H]7O[C@@H]7O[C@H](CO)[C@@H](O)[C@H](O)[C@H]7O)[C@H](O)[C@H]6O)CC[C@]5(C)[C@H]4CC[C@]3(C)[C@H]1[C@@H]2C`, which AC50 [1] is on record?
**A.** 4.84 µM (active)

**Q.** What about the AC50 [2] of the same compound?
**A.** 31.4 µM (active)

**Q.** And the AC50 [3]?
**A.** 29.4 µM (active)

**Q.** What about the AC50 [4] of the same compound?
**A.** 4.05 µM (active)

**Q.** And the AC50 [5]?
**A.** 30.3 µM (active)

**Q.** What about the AC50 [6] of the same compound?
**A.** 6.08 µM (active)

**Q.** And the AC50 [7]?
**A.** 24 µM (active)

**Q.** With `C=CC=O` as the compound, how does the outcome [1] read?
**A.** inactive

**Q.** And the outcome [2]?
**A.** inactive

**Q.** What about the outcome [3] of the same compound?
**A.** inactive

**Q.** What about the outcome [4] of the same compound?
**A.** inactive

**Q.** And the outcome [5]?
**A.** inactive

**Q.** And the outcome [6]?
**A.** inactive

**Q.** What does the source list for `Nc1nc(N)c(N)c(N)n1`?
**A.** outcome [1]: inactive; outcome [2]: inactive; outcome [3]: inactive; outcome [4]: inactive

— PubChem BioAssay (EPA / NIEHS)
